Consider 79 compounds from publication PMC9574860, “Chemical Toolkit for PARK7: Potent, Selective, and High-Throughput” (Journal of Medicinal Chemistry, 2022).

The campaign covered roughly 7,900 compounds. About 400 (5.1%) showed an effect of 50% or more. This is one part of a sample in which strong results are shown more often than they occur.

Chain of Parkinson's disease protein 7 (PARK7/DJ1) (Q99497 whole entry, looked up, the tested form may be a part): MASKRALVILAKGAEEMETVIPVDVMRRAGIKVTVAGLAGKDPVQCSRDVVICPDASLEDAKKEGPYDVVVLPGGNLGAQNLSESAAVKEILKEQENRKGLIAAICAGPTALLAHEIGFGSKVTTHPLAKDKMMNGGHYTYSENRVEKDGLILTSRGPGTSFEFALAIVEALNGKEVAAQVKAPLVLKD

This assay has as its target Parkinson's disease protein 7 (PARK7/DJ1) (human, UniProt Q99497). As to the kind of experiment: primary screen, percent inhibition; read as competition with a fluorescent probe by fluorescence polarization; higher = more effect of the substance. The following applies: 100 µM. Here is the method: The screen was conducted using the conditions as described above in 1536-well plates (Corning 3724) with a reaction volume of 8 μL per well. The compound library containing 7887 covalent fragments was purchased at Enamine Ltd. and received as 100 mM DMSO stocks in 384 well LDV Echo plates (Labcyte LP-0200). Stock solutions of 0.26 μM PARK7 and 80 nM JYQ-107 were prepared. Using a Labcyte Echo550 acoustic dispenser, 8 nL of the DMSO stock solution of the library compounds was transferred from the source plates into the empty 1536-well screening plates to obtain a 100 μM final compound concentration. Next, PARK7 (6 μL, final concentration 0.2 μM) was dispensed using a Biotek MultiflowFX liquid dispenser and incubated for 2 h, followed by dispensing the probe JYQ-107 (2 μL, final concentration 20 nM). After 2 h incubation, the FP signal was recorded on a BMG Labtech PHERAstar plate reader (λex/em 480/520 nm). The relative loss of FP signal compared with reference controls was used to calculate the remaining enzyme activity.
Regarding `O=C(CCCCl)N1CCCCC1`, the Inhibition % was determined as 2.86%.

Take `CCn1nc2c(cc1=O)CN(C1CC(C)OC1=O)CC2` (stereo not shown): the Inhibition % was 61.4%.

As for `N#Cc1nncn1CC(=O)Nc1ccc(C(F)(F)F)cc1`, the Inhibition % amounted to 26.2%.

Regarding `CC(=O)NCc1ccc(C(=O)CCl)cc1`, the Inhibition % is reported as 77.1%.

On to `Cc1nn(C)c(Cl)c1Cn1c(-c2ccccc2)noc1=O`, for which the Inhibition % worked out at 3.8%.

Regarding `O=S(=O)(F)Cc1ccccc1Cl`, the Inhibition % is given as 7.95%.

For the compound `O=C(CCl)c1cc(F)ccc1O`, the Inhibition % was found to be 38.8%.

On to `C=CC(=O)N(C)C1CCN(c2ncnc3ccccc23)CC1`, for which the Inhibition % was found to be 16.8%.

Take `C=CC(=O)NC1CCCc2c1cnn2CC` (stereo not shown): the Inhibition % amounted to 8.99%.

With `CN(Cc1cccc(F)c1)C(=O)CCl`, the Inhibition % is on record as 44.5%.

On to `COc1nscc1B1OC(C)(C)C(C)(C)O1`, for which the Inhibition % is reported as 20.8%.

Take `N#Cc1ccc(N2CCC3(CCOC3)C2)cn1` (stereo not shown): the Inhibition % was -4.97%.

Consider `NC(=O)COc1ccc(C(=O)CCl)cc1`, for which the Inhibition % is 5.31%.

As for `COc1cc(S(=O)(=O)n2cccn2)ccc1F`, the Inhibition % is given as 1.65%.

Take `C=CC(=O)Nc1cc2ccccn2n1`: the Inhibition % amounted to 30.2%.

Turning to `C=CC(=O)Nc1ccc(OC)c(F)c1`, the Inhibition % worked out at 4.48%.

Regarding `O=C(CCl)Nc1ccc(NC(=O)c2cccs2)cc1`, the Inhibition % was 28%.

For `C=CC(=O)N1CCN(c2ncccn2)CC1`, the Inhibition % was 9.58%.

As to `O=C(CCl)Nc1ccc(-c2ccccc2)cc1`, the Inhibition % was 4.3%.

As for `Cc1cc(C(=O)CCl)ccc1F`, the Inhibition % turned out to be 24.6%.

Take `O=C(CCl)c1ccc(O)cc1O`: the Inhibition % is 81.9%.

In the case of `C=CC(=O)N(C)CC(=O)Nc1cc(C)c(=O)n(C)c1`, the Inhibition % is given as 54.5%.

Consider `N#Cc1ncccc1N1CCc2ccccc2C1`, for which the Inhibition % worked out at 26.9%.

Turning to `CC1(NC(=O)CCl)CCS(=O)(=O)C1` (stereo not shown), the Inhibition % is listed as 2.17%.

In the case of `Cc1oncc1C(=O)CCl`, the Inhibition % is listed as 40.2%.

With `O=C(CCl)Nc1ccc(Cl)cc1`, the Inhibition % was 60.3%.

Turning to `O=S(=O)(F)c1cccc(S(=O)(=O)Nc2ncccn2)c1`, the Inhibition % was 16.8%.

Consider `Cl.NCc1cc(=O)[nH]c(S)n1`, for which the Inhibition % worked out at 27.5%.

As for `CN1CCN(C(=O)CCl)CC1.Cl`, the Inhibition % is reported as 1.98%.

Take `C=CC(=O)NCC1COC(=O)N1` (stereo not shown): the Inhibition % was found to be 13.5%.

For `N#Cc1cn(CCS)c(=O)[nH]c1=O`, the Inhibition % came out at 75.1%.

On to `CC1(C(=O)Nc2cccc(S(=O)(=O)F)c2)CCOCC1`, for which the Inhibition % is listed as 83.4%.

Regarding `O=C(CCl)NCc1ccc(N2CCCC2)cc1`, the Inhibition % is 0.611%.

`N#Cc1ccc2c(n1)CCCC2`: the Inhibition % is on record as 7.43%.

As for `C=CC(=O)NC1CCCc2c1cnn2C` (stereo not shown), the Inhibition % was 6.84%.

With `Cc1ccc(-n2cnc(Cl)c2C#N)cc1`, the Inhibition % is recorded as 6.79%.

Regarding `N#Cc1ncccc1Cl`, the Inhibition % worked out at 0.27%.

In the case of `CN1CCN(CCCCl)CC1.Cl.Cl`, the Inhibition % is 9.44%.

In the case of `C=CC(=O)NC1(C2CC2)CCOCC1`, the Inhibition % amounted to 7.04%.

`COc1cc(OC)c(OC)cc1CS`: the Inhibition % was found to be 63.9%.

Regarding `Cn1nncc1C(=O)CCl`, the Inhibition % was found to be 82.2%.

As to `O=C(CCl)N(Cc1ccco1)CC(F)(F)F`, the Inhibition % is on record as 11.9%.

Regarding `O=C(Cc1cccc(C(F)F)c1)Nc1cccc(S(=O)(=O)F)c1`, the Inhibition % is given as 52%.

On to `CC(=O)NCc1ccc(S(=O)(=O)NC(=O)CCl)cc1`, for which the Inhibition % turned out to be 3.06%.

For `CCN(c1ccc(C(F)(F)F)c(C#N)n1)C1CCOC1` (stereo not shown), the Inhibition % worked out at 8.44%.

For the compound `Cc1cc(C=C(C#N)C(=O)NCC2CCCO2)ccc1F` (stereo not shown), the Inhibition % is 2.68%.

As to `O=C(C=Cc1nccs1)N1CCc2ccccc21`, the Inhibition % turned out to be 14.3%.

As for `O=C(c1ccccc1)N1CCCC(S(=O)(=O)F)C1` (stereo not shown), the Inhibition % came out at 32.4%.

As for `NS(=O)(=O)c1cccc(NC(=O)CCl)c1`, the Inhibition % is listed as 14.7%.

As for `CN(Cc1ccc(Cl)cc1)C(=O)CCl`, the Inhibition % was 48.5%.

For `COc1ccc(Cl)cc1C(=O)NNC(=O)CCl`, the Inhibition % worked out at 29.8%.

`CN(CC(=O)Nc1ccccc1C(F)(F)F)C(=O)CCl`: the Inhibition % is recorded as 17.5%.

Take `CC(=O)Nc1nn(C)cc1S(=O)(=O)F`: the Inhibition % is 14.8%.

Turning to `NC(=O)CN(C1CCCC1)S(=O)(=O)C=Cc1ccccc1`, the Inhibition % is on record as 7.09%.

Turning to `O=C1OCCC1N1CC=C(c2c[nH]c3ccccc23)CC1` (stereo not shown), the Inhibition % was 4.4%.

Turning to `C=CCn1c(C)cc(C(=O)CCl)c1C`, the Inhibition % worked out at 58.7%.

With `NC(=O)c1cc(-c2ccccc2)sc1NC(=O)CCl`, the Inhibition % is 79.3%.

Turning to `C=CC(=O)NCc1c(C)noc1C`, the Inhibition % is given as 13.4%.

As for `CN(CCC1CCOCC1)c1nc2ccccn2c1C#N`, the Inhibition % amounted to 5.08%.

As for `CC(C)Cc1nc(C#N)c(NCc2ccncc2)o1`, the Inhibition % was determined as 6.94%.

`C=CC(=O)N1CCC2(CCSCC2)CC1`: the Inhibition % stood at 5.26%.

For `Cc1ccc(NC(=O)CCl)cc1S(=O)(=O)N(C)C`, the Inhibition % is on record as 10.4%.

Regarding `CCS(=O)(=O)N1CCc2cc(C(=O)CCl)ccc21`, the Inhibition % amounted to 11.9%.

Take `Cl.O=S(=O)(F)C1CCCNC1` (stereo not shown): the Inhibition % was found to be 8.33%.

Take `CCn1cc(C2NC(=O)C23CCOCC3)cn1` (stereo not shown): the Inhibition % was found to be 2.01%.

As for `Cl.O=S(=O)(F)CCC1CCCCN1` (stereo not shown), the Inhibition % was found to be 1.97%.

As for `ClCCCn1cccn1`, the Inhibition % came out at 5.21%.

As for `O=C(CCl)Nc1ccc(N2CCCCC2)nc1`, the Inhibition % amounted to 88.9%.

Take `C=CC(=O)NC1COC(C2CC2)C1` (stereo not shown): the Inhibition % amounted to 4.28%.

With `CCN(CCC#N)S(=O)(=O)C=Cc1ccccc1Cl`, the Inhibition % is reported as 6.99%.

With `C=CC(=O)NCCc1nnc2n1CCCCC2`, the Inhibition % is listed as 8.54%.

Consider `CCc1nc(C(C#N)=Cc2cnn(C)c2)sc1C`, for which the Inhibition % was 2.61%.

As for `O=C(O)c1ccnc(S)c1`, the Inhibition % was determined as 11.8%.

As for `COC[C@@H]1C[C@H](OC)CN1C(=O)c1c[nH]c(C#N)c1`, the Inhibition % was 1.56%.

Take `C=CC(=O)NC1COCc2ccccc21` (stereo not shown): the Inhibition % is given as 9.84%.

`Cl.O=C(CCl)c1c[nH]c2ncccc12`: the Inhibition % amounted to 10.6%.

In the case of `O=S(=O)(F)CCCS(=O)(=O)Nc1ccc(F)cn1`, the Inhibition % is 77.2%.

For `Cc1cccc(OCCNC(=O)CCl)c1`, the Inhibition % is recorded as 12.5%.

Consider `CCN(CC)C(=O)Oc1ccc(N2CCCC2)cc1`, for which the Inhibition % is -3.98%.
